Results as given in PubChem BioAssay.

test: adipocyte viability effects, profiling panel, cell-based, 3T3-L1 adipocytes, calcein-AM fluorescence, 48 h, basal (AID 1163); conditions: 3T3-L1 adipocytes viability, higher = more signal; also: test concentration not given here

Compound	z-score
O=C1O[C@H](c2ccccc2)[C@H](c2ccccc2)N2[C@H]1[C@@H](C(=O)N1CCCCCCC1)[C@]1(C(=O)Nc3ccc(C#CC4=CCCCC4)cc31)[C@H]2c1ccc(OCCO)cc1	1.67
COC(=O)[C@@]1(CCC(=O)OC(C)(C)C)N=C(c2ccc(OCCCO)cc2)O[C@H]1c1ccccc1N=[N+]=[N-]	1.12
O=C1C2C=CC(C(O)c3cc(C(F)(F)F)cc(C(F)(F)F)c3)N(n3cnnc3)C2C(=O)N1Cc1ccccc1 (stereo not given)	0.649
CCCCCN1CC=CC23O[C@@H]4C=CCCOC(=O)C4[C@H]2C(=O)N(CCCCCO)[C@@H]3C1=O (stereo not given in full)	-1.3
COc1ccc([Si](C)(C)[C@@H]2[C@@H](CCO)O[C@]3(C(=O)N(Cc4ccc(N(C=O)c5ccccc5)cc4)c4ccccc43)[C@H]2C)cc1	-0.193
C=CCOC(=O)[C@H]1[C@@H]2C(=O)O[C@@H](c3ccccc3)[C@@H](c3ccccc3)N2[C@@H](c2ccc(OCCOC(=O)[C@H]3C[C@H]4C(=O)N[C@@H](CCCCNC(C)=O)C(=O)N4[C@H]3c3cccc(OCCO)c3)cc2)[C@]12C(=O)Nc1ccccc12	0.457
[N-]=[N+]=NCc1ccccc1C[C@]1(C(N)=O)COC(c2ccc(OCCCO)cc2)=N1	0.431
C=C(CC1([C@@H](NP(=O)(c2ccccc2)c2ccccc2)[C@H]2C[C@@H]2CCCC)CC1)c1ccccc1	-0.523
CC[C@@H]1C=C(C(=O)O)[C@H](c2ccc(Br)cc2)N1S(=O)(=O)c1ccc(C)cc1	-0.506
C=C(CCCC)/C(=C/C[C@H](OC(C)=O)c1ccccc1OCCO)c1cc(C(=O)OC)ccc1OC	1.66
